Bioassay records deposited in PubChem BioAssay by National Center for Advancing Translational Sciences (NCATS).
EPAC1 ag val: human EPAC1 agonism, validation; O95398; EPAC1 Rap1b BODIPY-GDP exchange, fluorescence; Potency, µM, for the others: max response, positive = active, hits mostly activators; 16,000 compounds, 1% hits; AID 1645883; further: nearly all actives have a fitted effect of over 70% in size
EPAC2 ant val: validation of human EPAC2 antagonists | Q8WZA2 | Potency, µM (highest dose often 112 µM), without a hit: at the highest dose activity, negative = inhibition, usual class: inhibitors | 16,000 compounds, 1.7% hits | EPAC2 Rap1B BODIPY-GDP exchange, fluorescence;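 further: 100% = activation by cAMP agonist control; nearly all actives have a fitted effect of over 40% in size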
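Normalized against a 6.5 mM cAMP agonist control, compounds were tested on 100 nM EPAC2 exchanging Rap1B-bound BODIPY-GDP (250 nM) for 50 uM GDP. Fluorescence drop (ex 480, em 540 nm) was tracked at room temperature over 30 min at 5-min intervals.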
Numbers without * were called inactive; ! = repeats disagree; [ ] = another dose, or the depositor's remark. Shown are actives, neighbours in structure and some others; about 2.9% of the full set was active somewhere. The call rests on the fitted dose curve; in most records, active means well fitted curve in the direction sought with a large enough effect; inconclusive means small, poorly fitted or top-dose-only effect, or another doubt; inactive means no such curve, though single readings can be large; an effect the other way counts as inactive or inconclusive. Unless noted, on the % scale 0 is the no-effect control and ±100 the full control effect; potency means the concentration at half of the fitted maximal effect.

How did CC(=O)Oc1c2c(c(CC=C(C)C)c3c1C(=O)C1=CC4CC5C(C)(C)OC(C/C=C(\C)C(=O)O)(C4=O)[C@]15O3)OC(C)(CCC=C(C)C)C=C2 (stereo not given in full) do in these assays?
EPAC1 ag val: -207.3%; EPAC2 ant val: 70.8µM*

How did O=c1c2ccccc2[se]n1-c1ccccc1 do in these assays?
EPAC1 ag val: 7.8%; EPAC2 ant val: 39.8µM*!

What do the screens show for `Oc1cc(Cl)ccc1Oc1ccc(Cl)cc1Cl`?
EPAC1 ag val: inconclusive; EPAC2 ant val: 11.2µM*!

What do the screens show for `COc1cc(C[C@@H](C)N)c(OC)cc1Br`?
EPAC1 ag val: -14.3%; EPAC2 ant val: 5.8%[239 µM]

How did Cc1ccc2c(c1)[C@]13CCCC[C@@H]1[C@H](C2)N(C)CC3 do in these assays?
EPAC1 ag val: 20.4%; EPAC2 ant val: 4.1%

Results for C[C@]12CC[C@@H](O)C[C@H]1CC[C@@H]1[C@H]2CC[C@]2(C)C(=O)CC[C@@H]12 ?
EPAC1 ag val: -20.0%; EPAC2 ant val: 3.9%

Results for CCCCCc1cc(O)c2c(c1)OC(C)(C)[C@@H]1CCC(C)=C[C@@H]21 ?
EPAC1 ag val: -67.1%; EPAC2 ant val: inconclusive

Results for CCC/C=C/C=C/C(=O)O[C@H]1/C(=C/C(=O)OC)C[C@H]2C[C@H]([C@@H](C)O)OC(=O)C[C@H](O)C[C@@H]3C[C@H](OC(C)=O)C(C)(C)[C@](O)(C[C@@H]4C/C(=C/C(=O)OC)C[C@H](/C=C/C(C)(C)[C@]1(O)O2)O4)O3 ?
EPAC1 ag val: -77.8%; EPAC2 ant val: -28.8%

Results for CC[C@]1(O)CC(O[C@@H]2CC(N(C)C)C(O)C(C)O2)c2c(cc3c(c2O)C(=O)c2c(O)cccc2C3=O)C1C(=O)OC (stereo not given in full) ?
EPAC1 ag val: inconclusive; EPAC2 ant val: 20.7%

How did CCN(CC)CCO[C@H]1CC[C@@]2(C)C(=CC[C@@H]3[C@@H]2CC[C@]2(C)C(=O)CC[C@@H]32)C1 do in these assays?
EPAC1 ag val: 22.7%; EPAC2 ant val: 4.9%

Results for O=C(C[C@@H]1NCCC[C@H]1O)Cn1cnc2cc(Br)c(Cl)cc2c1=O ?
EPAC1 ag val: -16.5%; EPAC2 ant val: 17.5%

How did O=C1c2ccccc2-c2cccc3cccc1c23 do in these assays?
EPAC1 ag val: 112µM*; EPAC2 ant val: 2.5%

How did [S]=[Sb](=[S])[S][Sb](=[S])=[S] do in these assays?
EPAC1 ag val: -3.8%; EPAC2 ant val: 23.4%

Results for CCCC[C@H]1C(=O)O[C@H](C)[C@H](NC(=O)c2cccc(NC=O)c2OC)C(=O)O[C@@H](C)[C@@H]1OC(=O)CC(C)C ?
EPAC1 ag val: -47.1%; EPAC2 ant val: inconclusive

Results for COc1ccc(CCN)cc1O ?
EPAC1 ag val: -1.7%; EPAC2 ant val: -0.4%

Results for CC(=O)O[C@H]1C[C@H](O[C@H]2[C@@H](O)C[C@H](O[C@H]3[C@@H](O)C[C@H](OC4CC[C@@]5(C)[C@H](CC[C@@H]6[C@@H]5CC[C@]5(C)[C@@H](C7=CC(=O)OC7)CC[C@]65O)C4)O[C@@H]3C)O[C@@H]2C)O[C@H](C)[C@H]1O[C@@H]1O[C@H](CO)[C@@H](O)[C@H](O)[C@H]1O (stereo not given in full) ?
EPAC1 ag val: -12.4%; EPAC2 ant val: 0.5%

How did [H+].[H+].[Hg+2].[O-]B([O-])[O-].[c-]1ccccc1 do in these assays?
EPAC1 ag val: -6.6%; EPAC2 ant val: 3.7%

How did Clc1ccc(CSC(Cn2ccnc2)c2ccc(Cl)cc2Cl)cc1 (stereo not given) do in these assays?
EPAC1 ag val: 50.1µM*!; EPAC2 ant val: 44.7µM*!

What do the screens show for `CN1[C@H]2CC[C@@H]1[C@@H](C(=O)O)[C@@H](OC(=O)c1ccccc1)C2`?
EPAC1 ag val: 2.8%; EPAC2 ant val: inconclusive

Results for CN(C)[C@H](Cc1ccccc1)c1ccccc1 ?
EPAC1 ag val: -7.8%; EPAC2 ant val: 1.5%

How did Nc1ccccc1C(=O)O do in these assays?
EPAC1 ag val: -7.1%; EPAC2 ant val: -1.1%

How did O=C(Nc1ccccc1-c1ccc(Cl)cc1)c1cccnc1Cl do in these assays?
EPAC1 ag val: 25.3%; EPAC2 ant val: 8.91µM*

How did CCCCC/C=C\C/C=C\C/C=C\C/C=C\CCCC(=O)Nc1ccc(O)cc1 do in these assays?
EPAC1 ag val: -69.6%; EPAC2 ant val: 31.6µM*

What do the screens show for `CCOC(=O)[C@]12Cc3cc4c(cc3[C@H]1N(Cc1ccccc1)C(=O)c1ccccc12)OCO4`?
EPAC1 ag val: 23.1%; EPAC2 ant val: inconclusive

Results for CCOP(=O)(NC(C)C)Oc1ccc(SC)c(C)c1 (stereo not given) ?
EPAC1 ag val: -45.1%; EPAC2 ant val: 50.1µM*

What do the screens show for `C[C@]12CC[C@H]3[C@@H](CC[C@@]45O[C@@H]4C(O)=C(C#N)C[C@]35C)[C@@H]1CC[C@@H]2O`?
EPAC1 ag val: -7.7%; EPAC2 ant val: 19.2%

What do the screens show for `C=CC[C@]1(O)CC[C@H]2[C@@H]3CCC4=CCCC[C@@H]4[C@H]3CC[C@@]21C`?
EPAC1 ag val: -1.0%; EPAC2 ant val: -8.1%

How did NC(=O)[C@H](Cc1ccccc1)NC(=O)[C@H](Cc1c[nH]c2ccccc12)NC(=O)[C@@H]1CCCN1C(=O)[C@@H](N)Cc1ccc(O)cc1 do in these assays?
EPAC1 ag val: -8.2%; EPAC2 ant val: 3.8%[11.4 µM]

What do the screens show for `O=C1OC2(c3cc(Br)c(O)cc3Oc3c2cc(Br)c(O)[c]3[Hg])c2ccccc21` (stereo not given)?
EPAC1 ag val: 39.8µM*!; EPAC2 ant val: inactive

How did CCCCCC1C(=O)O[C@H](C)[C@@H](NC(=O)c2cccc(NC=O)c2O)C(=O)OC(C)C1OC(=O)CC(C)C (stereo not given in full) do in these assays?
EPAC1 ag val: -194.6%; EPAC2 ant val: 56.2µM*
